FLuc inh-1 = inhibitors of firefly (Photinus pyralis) luciferase | P08659 | Potency, µM (highest dose often 115 µM), most hits filed as inhibitors | 2.5% of 76,000 active | purified P. pyralis luciferase, luminescence, biochemical | AID 1347043; further: on the % scale 0 is the no-effect control and ±100 the full control effect; nearly all actives have a fitted effect of over 65% in size
Target sequence (P08659 whole entry, looked up): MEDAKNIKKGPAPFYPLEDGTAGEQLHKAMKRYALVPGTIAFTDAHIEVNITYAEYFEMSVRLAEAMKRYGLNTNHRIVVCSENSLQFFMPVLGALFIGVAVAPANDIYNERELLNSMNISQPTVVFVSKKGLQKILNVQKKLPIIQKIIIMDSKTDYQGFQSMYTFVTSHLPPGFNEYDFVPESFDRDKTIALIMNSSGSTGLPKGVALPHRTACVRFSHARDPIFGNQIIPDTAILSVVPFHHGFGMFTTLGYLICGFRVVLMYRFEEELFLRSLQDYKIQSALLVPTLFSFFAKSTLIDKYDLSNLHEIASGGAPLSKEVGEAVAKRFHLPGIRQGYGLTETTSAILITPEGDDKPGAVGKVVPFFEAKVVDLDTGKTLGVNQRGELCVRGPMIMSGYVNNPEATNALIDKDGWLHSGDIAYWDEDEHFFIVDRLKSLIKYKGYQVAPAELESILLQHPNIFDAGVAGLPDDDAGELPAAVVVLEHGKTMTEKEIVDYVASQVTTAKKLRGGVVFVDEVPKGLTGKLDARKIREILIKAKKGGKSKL
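Cell-free enzyme assay, 10nM P. pyralis luciferase, luciferin and ATP each at 10uM. Inhibition profiled over a 6-point titration, read as luminescence.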
NPR1 antag = antagonists of human natriuretic peptide receptor Npr1; HEK293 hNpr1 GloSensor cGMP, ANP-stimulated luminescence; Potency, µM (top dose mostly 46.3 µM), for inactives: top-dose activity change, negative = inhibition, hits mostly inhibitors; 1.6% of 76,000 active; calls by dose curve; further: on the % scale 0 is the no-effect control and ±100 the full control effect; nearly all actives have a fitted effect of over 60% in size
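Compound pre-incubated 30 min at room temperature on GloSensor-loaded HEK293 cells stably carrying hNpr1 and the pGS-40F cGMP biosensor. Stimulation uses hNppA at 0.1 nM final; luminescence is taken at baseline and 20 min post-agonist.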
GPT2 inhibitor = inhibitors of human GPT2 alanine aminotransferase; Q8TD30; Recombinant GPT2, coupled pyruvate oxidase/HRP Amplex Red fluorescence; Potency, µM (series often up to 57.7 µM), without a hit: at the highest dose activity change, negative = inhibition, usual class: inhibitors; 0.25% of 100,000 active; AID 1671188; further: on the % scale 0 is the no-effect control and ±100 the full control effect; nearly all actives have a fitted effect of over 60% in size
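Recombinant GPT2 (10ng/uL) with 250uM a-KG and 2mM L-alanine, 30 min at room temperature, in HEPES pH 7.5 buffer. Pyruvate detected by pyruvate oxidase/HRP/Amplex Red fluorescence after 30 min in the dark; AOA (50uM) as positive control.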
NIH3T3 tox = kills NIH 3T3 cells; Potency, µM (highest dose often 96.7 µM), for the others: at the highest dose activity change, negative = cytotoxicity, usual class: inhibitors; 4.3% of 94,000 active; NIH 3T3 viability, CellTiter-Glo ATP luminescence, 48-72 h; AID 1345082; further: on the % scale 0 is the no-effect control and ±100 the full control effect; nearly all actives have a fitted effect of over 55% in size
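Cytotoxicity is measured as loss of cellular ATP: NIH 3T3 cells (400/well) are exposed to compound for 48 or 72 hr at 37 °C, then CellTiter-Glo luminescence is imaged after 10 min at room temperature.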
HEK293 tox = HEK 293 cell cytotoxicity; HEK 293 viability, ATP luminescence (CellTiter-Glo), 48-72 h; Potency, µM (series often up to 115 µM), for inactives: top-dose activity change, negative = cytotoxicity, actives largely listed as inhibitors; 6.6% of 94,000 active; further: on the % scale 0 is the no-effect control and ±100 the full control effect; nearly all actives have a fitted effect of over 60% in size
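250 HEK 293 cells/well; compound by pintool; incubated 48 or 72 hr at 37 degree Celsius; CellTiter-Glo added, 10 min RT, luminescence imaged.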
FLuc SDR no ATP = binders stabilizing firefly luciferase, without ATP. shares compounds with FLuc inh-1. Purified FLuc-C-HiBiT, Nano-Glo HiBiT luminescence, no ATP. Potency, µM (titrated, usually from 32.7 µM), for the others: top-dose activation (signal gain), actives largely listed as activators. 7.8% of 1,300 active. AID 1963318; further: nearly all actives have a fitted effect of over 55% in size
FLuc SDR ATP = firefly luciferase binding stabilization, ATP added; shares compounds with FLuc inh-1; purified FLuc-C-HiBiT + ATP, HiBiT complementation luminescence; Potency, µM (series often up to 32.7 µM), without a hit: at the highest dose activation (gain of signal), actives largely listed as activators; 8.7% of 1,300 active; AID 1963319;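 further: signal reports ligand binding via conformational change of the enzyme rather than luciferase catalysis; % of control where 0% means no effect; nearly all actives have a fitted effect of over 55% in size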
FLuc inh-2 = blocks firefly luciferase enzymatic activity; shares compounds with FLuc inh-1; purified FLuc-C-HiBiT enzyme, luciferin luminescence; Potency, µM (titrated, usually from 32.7 µM), inactives show top-dose activity change, negative = inhibition, actives largely listed as inhibitors; 42% of 1,300 active; AID 1963320; further: on the % scale 0 is the no-effect control and ±100 the full control effect; nearly all actives have a fitted effect of over 70% in size
Active calls of the source: *; i = inactive; u = inconclusive; x = no result given; [ ] = remark or other dose. This is a sample that favours compounds with a hit; in the whole collection about 10% have one here. Unless noted, the call rests on the fitted dose curve; in most records, active means well fitted curve in the direction sought with a large enough effect; inconclusive means small, poorly fitted or top-dose-only effect, or another doubt; inactive means no such curve, though single readings can be large; an effect the other way counts as inactive or inconclusive. Potency means the concentration at half of the fitted maximal effect.

SMILES	FLuc inh-1	NPR1 antag	GPT2 inhibitor	NIH3T3 tox	HEK293 tox	FLuc SDR no ATP	FLuc SDR ATP	FLuc inh-2
CCOc1ccc(-n2nc(CO)c(C(=O)NCc3ccccn3)n2)cc1	x	x	x	x	x	28%	17%	u
O=C(O)c1cccc2c1CCN2C(=O)Nc1ccc(F)cc1	0.0079µM*	0.32µM*	-15%	u	8.9µM*	11µM*	0.0062µM*	0.0035µM*
COc1cccc(CN2Cc3nc(-c4ccncc4)ccc3OCC2=O)c1	i	-29%[70.6 µM]	2%[88.5 µM]	u	u	x	x	x
CCCCCSc1nnc(-c2ccc(Br)cc2)o1	x	x	x	x	x	11%	9%	-6%
CC(C)c1ccc(C(=O)Nc2ccc(-c3nc4ccccc4s3)c(Cl)c2)cc1	x	x	x	x	x	12%	7%	-9%
CCOc1ccc2nc(NC(=O)c3ccccc3)sc2c1	x	x	x	x	x	u	u	0.88µM*
COc1ccc(-c2nc3cc(F)ccc3s2)cc1OC	x	x	x	x	x	20%[3.62 µM]	14%[3.62 µM]	u
Cc1c(NS(C)(=O)=O)cccc1-c1nc2ccccc2s1	x	x	x	x	x	29%	21%	u
CCOc1cccc2cc(-c3nc4ccc(C(=O)O)cc4[nH]3)c(=O)oc12	x	x	x	x	x	u	0.16µM*	0.16µM*
Cc1ccc2nc(-c3ccc(NC(=O)c4ccccc4S(C)(=O)=O)cc3)sc2c1	x	x	x	x	x	13%	13%	u
Cc1ccc(-c2cc3c(=O)n(CCNC(=O)c4ccc(F)c(F)c4)ccn3n2)c(C)c1	u	-23%	-32%	u	-22%	x	x	x
CN(Cc1ccc2nccnc2c1)C(=O)c1ccc(CCC(C)(C)O)cc1	i	-24%	u	-27%	u	x	x	x
Fc1ccc(-n2ncc3c(N4CCC(Cc5ccccc5)CC4)ncnc32)cc1	x	x	x	x	x	15%	8%	1%
O=C(NCCc1ccccc1F)c1ccc2nnc(-c3ccc(Cl)cc3)n2c1	x	x	i	u	u	x	x	x
COc1ccc(OCC(=O)Nc2cc(-c3nc4ccccc4s3)ccc2C)cc1	x	x	x	x	x	4%	4%	u
Nc1nc2c([nH]c(=S)n2C2OC(CO)C(O)C2O)c(=O)[nH]1 (centres undefined)	x	x	x	x	x	0%	-1%	2.5µM*
COc1ccc(-c2cccc(COc3cnc4c(ccn4CC(=O)O)c3)c2)c(C)c1	i	-11%[70.6 µM]	1%[88.5 µM]	u	u	9%	8%	-6%
O=C(c1nc(-c2cccc(C(F)(F)F)c2)c2cnccn12)N1CCOCC1	i	20%	2%	-2%	-1%	x	x	x
COc1ccc(C(=O)NCCn2cccc2-c2nc(-c3ccccc3)no2)cc1	2.5µM*	u	i	-3%	-24%	u	u	2.8µM*
N#Cc1c(NC(=O)c2cccc3ccccc23)sc2c1CCCC2	x	x	-7%	x	x	12%	8%	-20%
C=CCN(C)C(=O)[C@@H](C)C1CC[C@@]2(C)Cc3sc(NC(=O)CN(C)C)nc3[C@@H](C)[C@@H]2[C@H]1O (some centres undefined)	13µM*	-19%	3%	-27%	-21%	13%	13%	-13%

Screening data (PubChem)
